Laboratory results published in PubChem BioAssay.
Activity calls are given as the source filed them.

test system: PRMT1 (protein arginine N-methyltransferase 1); experiment: PRMT1 binders on small-molecule microarrays, primary screen, biochemical, small-molecule microarray, 635 nm fluorescence (AID 1088); conditions: small-molecule microarray binding, higher = more signal;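 also: binding of Prmt1 protein to compounds spotted on small-molecule microarray slides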

Composite z-score, 1.43:
C#CCCCON=C1C[C@@H](O)[C@@H](O)[C@@H]2[C@@H]3C(=O)N(c4ccc(F)cc4F)C(=O)[C@@H]3CC[C@H]12

Composite z-score, 0.0008:
O=C1C[C@@H](O)[C@@H](O)[C@@H]2[C@@H]3C(=O)N(Cc4ccc5c(c4)OCO5)C(=O)[C@@H]3CC[C@H]12

Composite z-score, 1.26:
CCOC(=O)[C@H](CC(C)C)NC(=O)CCC1CC(OC(=O)NCCc2ccc(F)cc2)CC2(CCCC(COC(=O)NCCc3ccc(Cl)cc3)O2)O1 (stereo partly drawn)

Composite z-score, 0.269:
CO[C@H]1COC(=O)[C@H](C)NC(=O)CC=C[C@@H](C)[C@H](OC)COC(=O)[C@@H](OCc2ccccc2)C=C[C@@H]1C

Composite z-score, 1.14:
C[C@@H]1CC[C@H]2C(=O)O[C@@H](Cc3ccccc3)CN2[C@H]1c1ccc(Br)cc1

Composite z-score, -0.261:
Cn1c(=O)n2n(c1=O)[C@H]1[C@H](O)[C@@H]3O[C@@H]3C(=O)[C@H]1CC2

test system: not listed separately; experiment: yeast growth modulation, basal conditions, primary screen, YJM789 clinical isolate, OD600, 24 h (AID 1089);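 also: growth of clinical yeast isolate S. cerevisiae YJM 789 seeded 1000 cells per well; test concentration not given here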; conditions: S. cerevisiae YJM789 growth, higher = more signal, called active from +8 up or from −8 down

z-score, inactive:
COc1ccc(O[C@H]2C=C[C@@H](c3ccccc3)O[C@@H]2CON=CC[C@@H]2C=C[C@H](OC(C)=O)[C@@H](COC(C)=O)O2)cc1 0.507
CO[C@H]1COC(=O)CC=C[C@@H](C)[C@H](NS(=O)(=O)c2ccc(C)cc2)COC(=O)CCC[C@@H]1C -0.419
CON=CC[C@@H]1C=C[C@H](OC(C)=O)[C@@H](COC(C)=O)O1 0.586
C=COC[C@@H]1CN2[C@@H](CC[C@@H](C)[C@@H]2c2ccc(Br)cc2)C(=O)O1 -0.872
O=C1[C@H]2[C@H]3[C@H](O)[C@H](O)CC(=NOCc4ccccc4)[C@@H]3CC[C@H]2C(=O)N1Cc1ccc2c(c1)OCO2 -0.559
COC(=O)NCC=Cc1nc(CCCO)co1 0.084
CO[C@H]1COC(=O)CC=C[C@H](C)[C@@H](OC)COC(=O)[C@@H](C)COC(=O)CC=C[C@@H]1C 0.235
COC(=O)[C@@H]1CC[C@H](C)[C@@H](c2ccc(C)cc2)N1C(=O)c1ccc(C=NOC[C@@H](C)[C@H](OCc2ccccc2)C(C)C)cc1 -2.56
COC(=O)CC=C[C@@H](C)[C@@H](C=NO[C@@H]1O[C@H](COC(C)=O)[C@@H](OC(C)=O)[C@H](OC(C)=O)[C@H]1OC(C)=O)NS(=O)(=O)c1ccc(C)cc1 0.0457
CCOC(=O)[C@H](CC(C)C)NC(=O)CCC1CC(OC(=O)NCc2cccc3ccccc23)CC2(CCCC(COC(=O)NCCOc3ccccc3)O2)O1 (stereo partly drawn) -0.524
COc1cccc([C@H]2Oc3ccc(OC)cc3C(=NO[C@@H](C)c3cn([C@H](CO)Cc4ccccc4)nn3)[C@@H]2O)c1 0.401
COC(=O)CC=C[C@@H](C)[C@@H](C=NOC[C@H]1O[C@H](c2ccccc2)C=C[C@@H]1Oc1ccc(OC)cc1)NS(=O)(=O)c1ccc(C)cc1 0.0204
C=CC1=C[C@H](O)[C@@H]2O[C@@H]2C12OCCCO2 -0.532
COC(=O)CC=C[C@@H](C)[C@H](OCc1cccc(-c2ccccc2)c1)C1CCCCC1 1.44
CC(C)CON=C1C[C@@H](O)[C@@H](O)[C@@H]2[C@@H]3C(=O)N(Cc4ccc5c(c4)OCO5)C(=O)[C@@H]3CC[C@H]12 0.306
COc1ccc(O[C@H]2C=C[C@@H](c3ccccc3)O[C@@H]2CON=C(C)C)cc1 0.278
COC(=O)CC=C[C@@H](C)[C@@H](C=NOC(C)CN1CCCc2nc(C)c(C)cc21)OC (stereo partly drawn) 0.293
CC(C)(C)N1C(=O)[C@H]2[C@H]3[C@H](O)[C@H](O)CC(=NO[C@@H]4O[C@H](CO)[C@@H](O)[C@H](O)[C@H]4O)[C@H]3CC[C@H]2C1=O 0.768
C#CCCCON=C1C[C@@H](O)[C@@H](O)[C@@H]2[C@@H]3C(=O)N(C(C)(C)C)C(=O)[C@@H]3CC[C@H]12 -0.234
CCOC(=O)NN=C1C[C@@H](O)[C@@H](O)[C@@H]2[C@@H]3C(=O)N([C@@H](C)c4ccccc4)C(=O)[C@@H]3CC[C@H]12 -0.612
COC(=O)[C@@H]1CC[C@H](C)[C@@H](c2ccc(C)cc2)N1C(=O)c1ccc(C=NO[C@H](C)c2cn([C@H](CO)Cc3ccccc3)nn2)cc1 0.149
CCOC(=O)CCN1C(=O)[C@H]2[C@H]3[C@H](O)[C@H](O)CC(=NNC(=O)OCc4ccccc4)[C@@H]3CC[C@H]2C1=O -0.662
